Data from PubChem BioAssay AID651650 (Sanford-Burnham Center for Chemical Genomics, 2012).

Target: Neuropilin-1 (Homo sapiens) (UniProt O14786)
Experiment: blockers of CendR peptide binding to NRP-1 – biochemical, FP and AlphaScreen panel, dose response (AID 651650)
Details: NRP-1 b1b2 / RPARPAR peptide binding, FP or AlphaScreen; run 1, at 100 µM (top of the series)

Sequence of Neuropilin-1 (Homo sapiens) (O14786 whole entry, looked up): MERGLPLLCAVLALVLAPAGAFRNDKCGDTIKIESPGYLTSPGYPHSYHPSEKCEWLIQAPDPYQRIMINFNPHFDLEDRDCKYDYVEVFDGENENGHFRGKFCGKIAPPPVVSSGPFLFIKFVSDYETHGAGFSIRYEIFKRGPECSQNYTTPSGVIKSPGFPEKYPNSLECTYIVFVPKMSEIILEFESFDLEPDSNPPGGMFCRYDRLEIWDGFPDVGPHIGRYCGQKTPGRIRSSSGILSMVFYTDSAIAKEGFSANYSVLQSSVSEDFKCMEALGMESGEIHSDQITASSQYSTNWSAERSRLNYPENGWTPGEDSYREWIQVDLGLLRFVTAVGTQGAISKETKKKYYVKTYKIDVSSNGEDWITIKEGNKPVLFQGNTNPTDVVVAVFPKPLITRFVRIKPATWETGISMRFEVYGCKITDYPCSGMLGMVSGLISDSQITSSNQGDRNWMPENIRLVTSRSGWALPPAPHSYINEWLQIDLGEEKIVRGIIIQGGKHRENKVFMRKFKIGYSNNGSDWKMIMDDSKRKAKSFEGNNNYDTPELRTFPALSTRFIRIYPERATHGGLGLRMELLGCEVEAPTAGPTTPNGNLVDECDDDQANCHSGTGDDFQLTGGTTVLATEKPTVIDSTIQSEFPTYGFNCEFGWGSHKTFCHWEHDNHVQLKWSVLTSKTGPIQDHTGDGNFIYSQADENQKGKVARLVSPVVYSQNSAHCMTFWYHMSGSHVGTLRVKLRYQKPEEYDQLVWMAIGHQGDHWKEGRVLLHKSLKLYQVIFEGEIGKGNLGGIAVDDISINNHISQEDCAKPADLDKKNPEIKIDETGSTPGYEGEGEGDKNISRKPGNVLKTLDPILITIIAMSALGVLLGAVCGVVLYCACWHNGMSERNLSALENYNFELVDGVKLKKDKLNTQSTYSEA

| Compound | inhibition |
| --- | --- |
| c1ccc2c(CNc3ccc(CNc4ncn[nH]4)cc3)cccc2c1 | 25.6% |
| COc1cc2oc(=O)ccc2cc1[C@@H](O)[C@@H]1OC(C)(C)OC1(C)C | 10.7% |
| COCCNC(=O)c1cc(-c2ccccc2)nn1CC1CC(c2cccc([N+](=O)[O-])c2)=NO1 (centres undefined) | 14.3% |
| NS(=O)(=O)c1ccc(CNC(=S)NCc2ccc(F)cc2)cc1 | 42.3% |
| CNC(=O)Nc1ccccc1C(=O)NCc1ccccc1 | 25.7% |
| O=c1oc(Nc2ccccc2F)nc2ccccc12 | 25.1% |
| CCOc1c2ccc(C(=O)NCCc3cccs3)cc2nn1CC | -5.4% |
| CCNS(=O)(=O)c1ccc(CCC(=O)O)cc1 | 23.4% |
| Cc1onc(-c2ccccc2)c1C(=O)Nc1c(C)n(C)n(-c2ccccc2)c1=O | 28.1% |
| COc1ccc(CCN=C2SCC(=O)N2Cc2ccccc2)cc1OC | 28.8% |
| CC(CN1CCOCC1)OC(=O)c1ccc2c(c1)OCCO2 (centres undefined) | 19.2% |
| NC(N)=NCCC[C@H](NC(=O)OCc1ccccc1)C(=O)O | 17.2% |
| COc1ccc(C(=O)N[C@H](C(=O)Nc2nc3c(s2)CCCC3)C(C)C)cc1 | 22.5% |
| C[C@@H]1CC=C[C@H]2[C@H]1C(=O)N(Cc1ccccc1)[C@H]2c1ccc(/C=C/c2ccccc2)cc1F | 48.3% |
| CCC1=C(OC(=O)N(CC)CC)N2C(=O)OC(=NCCOC)[C@]2(Cc2ccccc2)[C@H]2C1=CC[C@H]1C(=O)N(CC(=O)OC)C(=O)[C@H]12 | 56.3% |
| C=C1CCN([C@@H](CC(C)C)C(=O)NCCC(C)C)S(=O)(=O)c2ccccc21 | 35.9% |
| C=CCOc1c(CNc2ncn[nH]2)cccc1OCC | 33.2% |
| CCOC(=O)c1c2ccc(OCC(=O)NN)cc2n2ccccc12 | -1.02% |
| CCC1=C(OC(=O)N(CC)CC)N2C(=O)OC(=NCC3CC3)[C@]2(Cc2ccccc2)[C@H]2C1=CC[C@H]1C(=O)N(C)C(=O)[C@H]12 | -6.33% |
| O=C(NCCCN1CCCC(O)C1)c1cc(COc2ccc(F)cc2F)on1 (centres undefined) | 50.2% |

| Compound | inhibition |
| --- | --- |
| CCOC(=O)[C@]12CCCC=C1N(CCC1=CCCCC1)C(=O)[C@H](CC(=O)NCC13CC4CC(CC(C4)C1)C3)C2 | 20.7% |
| O=C(O)C1CCN(C(=O)c2ccc(Cl)cc2)CC1 | 32% |
| Cc1cccc(NS(=O)(=O)c2cccs2)c1 | 44.9% |
| COc1ccccc1COc1ccc2c(C)c(CC(=O)O)c(=O)oc2c1C | 44.2% |
| O=C1N[C@H](Cc2c[nH]c3ccccc23)COC(=O)[C@H](Cc2ccc(F)cc2)C/C=C\C[C@H]1CC(=O)N(CCO)Cc1ccccc1 | 41.5% |
| CC(/C=C/c1ccccc1)=N\NC(=O)CCc1ccccc1 | 19.2% |
| Cn1cnc2cc(NC(=O)c3ccco3)ccc21 | 77.5% |
| O=C(Cc1ccc(F)cc1)N1CCN=C1SCc1ccc([N+](=O)[O-])cc1 | 18.7% |
| C/C(=N\NC(=O)c1cc(O)ccc1O)c1cccc(NC(=O)c2cccc(Cl)c2)c1 | 27.7% |
| O=C(COC(=O)c1ccccn1)c1ccc([N+](=O)[O-])cc1 | 66.4% |
| O=[N+]([O-])c1cc(-c2csc(NCCc3nc4cc(C(F)(F)F)ccc4n3CCCO)n2)ccc1Cl | 33.1% |
| Cc1cnc(C(=O)OCC(=O)Nc2sc3c(c2C#N)CCC3)cn1 | 44.2% |
| Cc1ccc(Cl)cc1N1CCN(C(=O)c2cccc3c(=O)c(C)c(-c4ccccc4)oc23)CC1 | 20.7% |
| Cc1ccc(S(=O)(=O)N2[C@@H](c3ccc(Cl)cc3)C(C(=O)OC(C)(C)C)=CC[C@H]2c2ccc(Cl)c(Cl)c2)cc1 | 72.6% |
| CCN(CC(=O)NCc1cccs1)S(=O)(=O)c1ccc(C(C)C)cc1 | 1.66% |
| COc1ccc(C(=O)N2CCC(C)(C(=O)NS(=O)(=O)C3CC3)C2)cc1F (centres undefined) | 12.1% |
| COc1ccc(C(O)c2nc(-c3ccc4ccccc4c3)cs2)cc1 (centres undefined) | 26.1% |
| CNC(=O)NC(=O)C(C)OC(=O)c1c(C)noc1C (centres undefined) | 49.1% |
| Nc1ccc(C#Cc2c(-c3ccsc3)oc3ccc(N4CCOCC4)cc23)cc1 | 28.3% |
